Shown are actives, neighbours in structure and some others; about 4.1% of the full set was active somewhere.
hcDAF12 agonist: activates DAF-12 receptor from parasite H. contortus; HEK293 hcDAF-12 lit1-tk-luc reporter, luminescence; 0% DMSO, 100% Δ7-dafachronic acid; activation, % at 6.8 µM; 370,000 tested, 1.4% active; AID 652067;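 active = activation above the mean of all tested compounds plus 3 SD, cut at about 5.5% in these data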;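 note: 100% = response to 3 µM Δ7-dafachronic acid high control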
DAX1 inh-1: DAX1 (NR0B1) inhibition, primary screen; HEK293T StAR-luciferase reporter, SF-1/DAX-1 repression relief; inhibition, % at 6.8 µM; 370,000 tested, 1.1% active; AID 652010;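 active = inhibition above the mean over all tested compounds plus 3 SD, cut at about 3.6% in these data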;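 note: 0% = DAX-1 cells with DMSO and 100% = cells lacking DAX-1 with DMSO; higher inhibition means more luminescence from relief of DAX-1 repression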
ssDAF-12 act: activates DAF-12 receptor from parasite S. stercoralis | HEK293 ssDAF-12/GRIP1 lit1-tk-luc reporter, luminescence; % of 3 µM dafachronic acid response | activation, % at 6.8 µM | 370,000 tested, 1% active;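 active = activation above the mean over all tested compounds plus 3 SD, cut at about 0.9% in these data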;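 note: 0% = DMSO-only wells and 100% = 3 µM delta7-dafachronic acid wells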
DAX1 inh-2: NR0B1 (DAX1) inhibition. P51843. HEK293 Gal4-DAX1 luciferase reporter, luminescence. inhibition, % at 6.75 µM. 340,000 tested, 0.99% active. AID 504766;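 active = inhibition above the mean over all tested compounds plus 3 SD, cut at about 4.2% in these data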;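 note: 0% = DAX1-transfected cells with DMSO and 100% = empty-vector control cells with DMSO; inhibition shows as a rise in luminescence from relieved DAX1 repression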
Target sequence (P51843 207-470 limits assumed): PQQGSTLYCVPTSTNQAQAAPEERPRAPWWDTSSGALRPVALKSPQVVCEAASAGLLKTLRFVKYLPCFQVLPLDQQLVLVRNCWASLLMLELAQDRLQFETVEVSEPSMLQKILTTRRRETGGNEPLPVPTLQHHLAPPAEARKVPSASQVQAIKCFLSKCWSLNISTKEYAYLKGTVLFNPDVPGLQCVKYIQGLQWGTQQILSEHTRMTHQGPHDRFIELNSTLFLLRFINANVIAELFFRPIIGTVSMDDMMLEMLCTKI
hgDAF12 agonist: hgDAF-12 agonism, primary luciferase screen; activation, % at 6.8 µM; 370,000 tested, 1.8% active; HEK293 GAL4-hgDAF12 UAS-luciferase reporter, agonist luminescence; normalized to butyrate control; AID 687014;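 active = activation above a cutoff set at the mean of all screened compounds plus 3 SD, cut at about 10% in these data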;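 note: 0% = DMSO wells and 100% = sodium butyrate wells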
* = called active by the depositor.

O=C1NC(c2ccc3c(c2)OCO3)Nc2ccccc21 (configuration not stated) was read as hcDAF12 agonist 0.6, DAX1 inh-1 1.0, ssDAF-12 act -1.1, DAX1 inh-2 0.7 and hgDAF12 agonist 1.8.
Screening COc1ccc(C(C#N)=Cc2ccc(OC)c(OC)c2)cc1 returned hcDAF12 agonist -0.7, DAX1 inh-1 0.1, ssDAF-12 act -1.1, DAX1 inh-2 -0.8 and hgDAF12 agonist 7.7.
Cn1c(CNc2nc3ccccc3n2CCN2CCCCC2)nc2ccccc21 was read as hcDAF12 agonist -1.5, DAX1 inh-1 -0.1, ssDAF-12 act -1.3, DAX1 inh-2 1.7 and hgDAF12 agonist -1.8.
For O=C(Nc1nc(-c2cccs2)cs1)c1ccc([N+](=O)[O-])o1 the results were hcDAF12 agonist 4.1, DAX1 inh-1 -2.5, ssDAF-12 act 2.0*, DAX1 inh-2 1.1 and hgDAF12 agonist 0.4.
For CC(C)NC(=O)Nc1ccc2c(c1)C(=O)N([C@H](C)CO)C[C@H](C)[C@@H](CN(C)C(=O)Nc1ccc(C(F)(F)F)cc1)O2 the results were hcDAF12 agonist 0.8, DAX1 inh-1 0.4, ssDAF-12 act -0.4, DAX1 inh-2 4.5* and hgDAF12 agonist 0.8.
C=CCN1C(=O)[C@H](CC(=O)NCc2cccs2)[C@@]2(C(=O)OCC)CCCC=C12 was read as hcDAF12 agonist -1.4, DAX1 inh-1 -0.5, ssDAF-12 act -0.5 and hgDAF12 agonist -1.5.
O=C(Nc1ccc(Br)cc1)c1ccc2c(c1)OCO2 was read as hcDAF12 agonist 6.5*, DAX1 inh-1 2.9, ssDAF-12 act 0.4, DAX1 inh-2 2.0 and hgDAF12 agonist 13.0*.
O=C(NCc1cccs1)c1ccc(Cl)c(S(=O)(=O)N2CCOCC2)c1 was read as hcDAF12 agonist -1.1, DAX1 inh-1 1.4, ssDAF-12 act -1.2, DAX1 inh-2 0.5 and hgDAF12 agonist -0.1.
For Cc1ccc(-c2nnc(SCC(=O)Nc3ccc(Oc4ccccc4)cc3)n2-c2ccc(Cl)cc2)cc1 the results were hcDAF12 agonist -0.1, DAX1 inh-1 -1.1, ssDAF-12 act -0.8 and hgDAF12 agonist -1.5.
`COCCCNC(=O)C[C@H]1C[C@@]2(C(=O)OC)C(=C[C@H](C(C)C)O[C@@H]2C2CC2)N(Cc2ccc(Cl)cc2Cl)C1=O` gave hcDAF12 agonist -1.7, DAX1 inh-1 0.5, ssDAF-12 act -1.2 and hgDAF12 agonist -2.5.
Screening FC(F)(F)c1ccccc1Cn1ccc2ccc(-c3ccc4ccn(Cc5ccccc5)c4c3)cc21 returned hcDAF12 agonist 0.3, DAX1 inh-1 0.0, ssDAF-12 act -0.9 and hgDAF12 agonist 4.3.
C#CCNC(=O)C[C@@H]1C(=O)N(CC=C)/C2=C/CCCCC[C@]21C(=O)OCC was read as hcDAF12 agonist 0.9, DAX1 inh-1 0.9, ssDAF-12 act -1.5 and hgDAF12 agonist -0.7.
`Cc1ccc(Cl)cc1N(CC(=O)Nc1cccc(N(C)S(C)(=O)=O)c1)S(C)(=O)=O` gave hcDAF12 agonist 4.0, DAX1 inh-1 -0.6, ssDAF-12 act 1.1*, DAX1 inh-2 0.4 and hgDAF12 agonist 2.1.
For CC(NC(=O)Cc1ccccc1[N+](=O)[O-])c1ccccc1 (configuration not stated) the results were hcDAF12 agonist 6.3*, DAX1 inh-1 -0.2, ssDAF-12 act -0.5 and hgDAF12 agonist 5.8.
Screening COC(=O)N1C[C@H](OCc2ccc3c(c2)OCO3)[C@H]2C[C@@H]1c1ccccc1O2 returned hcDAF12 agonist 0.9, DAX1 inh-1 -0.1, ssDAF-12 act -0.9 and hgDAF12 agonist -3.5.
Screening CCOC(=O)c1sc(N/N=C/c2ccccc2)nc1C returned hcDAF12 agonist 4.0, DAX1 inh-1 2.6, ssDAF-12 act 1.2*, DAX1 inh-2 1.7 and hgDAF12 agonist 6.9.
Screening COc1ccccc1N1CCN(Cc2ccsc2)CC1 returned hcDAF12 agonist 0.9, DAX1 inh-1 0.8, ssDAF-12 act 1.1*, DAX1 inh-2 0.8 and hgDAF12 agonist -0.2.
`N=c1n(CC(=O)c2ccc(Br)s2)c2ccccc2n1Cc1ccccc1` gave hcDAF12 agonist -0.8, DAX1 inh-1 -0.5, ssDAF-12 act -1.1, DAX1 inh-2 -0.8 and hgDAF12 agonist -2.2.
For Cc1cc(C(=O)Nc2cc(C(C)(C)C)on2)c(C)o1 the results were hcDAF12 agonist 2.2, DAX1 inh-1 0.7, ssDAF-12 act -0.6, DAX1 inh-2 6.3* and hgDAF12 agonist 3.8.
`COc1ccc(/C(N)=N/OC(=O)c2ccco2)cc1` gave hcDAF12 agonist 4.0, DAX1 inh-1 3.9*, ssDAF-12 act 0.3, DAX1 inh-2 -1.4 and hgDAF12 agonist 11.1*.
O=C(CN1CCOc2ccccc21)NC1CCCCCCC1 was read as hcDAF12 agonist 5.8*, DAX1 inh-1 -0.3, ssDAF-12 act 0.8, DAX1 inh-2 4.8* and hgDAF12 agonist -0.7.
For N#C/C(=C\c1ccccc1O)C(=O)Nc1cccnc1 the results were hcDAF12 agonist 0.5, DAX1 inh-1 0.9, ssDAF-12 act -0.6, DAX1 inh-2 1.8 and hgDAF12 agonist 4.2.
`CC1(c2ccccn2)Nc2ccccc2-c2nc3ccccc3n21` (configuration not stated) gave hcDAF12 agonist 1.6, DAX1 inh-1 1.1, ssDAF-12 act 0.0, DAX1 inh-2 4.4* and hgDAF12 agonist 11.2*.
For N/C(=N\OC(=O)c1cccc(Cl)c1)c1cccnc1 the results were hcDAF12 agonist 4.7, DAX1 inh-1 1.5, ssDAF-12 act 0.2, DAX1 inh-2 1.6 and hgDAF12 agonist 11.1*.
Cc1ccc(NC(=O)c2ccc3nc[nH]c3c2)cc1C was read as hcDAF12 agonist 5.9*, DAX1 inh-1 2.9, ssDAF-12 act 0.0, DAX1 inh-2 2.0 and hgDAF12 agonist 8.9.
`CCOC(=O)C1=C[C@@H](CC)N(S(=O)(=O)c2ccc(C)cc2)[C@H]1c1cccc(Cl)c1` gave hcDAF12 agonist -1.4, DAX1 inh-1 -1.1, ssDAF-12 act -1.5 and hgDAF12 agonist -2.7.
Screening COC(=O)[C@]12C[C@H](CC(=O)N3CCCCC3)C(=O)N(Cc3ccc4c(c3)OCO4)C1=C[C@H](C(C)C)O[C@@H]2C1CC1 returned hcDAF12 agonist -1.6, DAX1 inh-1 -1.0, ssDAF-12 act -1.6 and hgDAF12 agonist -0.3.
For CN(C)/C=N/c1ncn(-c2ncc(C(F)(F)F)cc2Cl)n1 the results were hcDAF12 agonist 4.3, DAX1 inh-1 1.5, ssDAF-12 act -0.5, DAX1 inh-2 4.4* and hgDAF12 agonist 7.8.
`Cc1ccccc1-c1nnc(SCc2ccccc2F)o1` gave hcDAF12 agonist 6.4*, DAX1 inh-1 3.9*, ssDAF-12 act -0.5, DAX1 inh-2 4.3* and hgDAF12 agonist 12.6*.
`CCCCNC(=O)C[C@H]1C[C@@]2(C(=O)OC)C(=C[C@H](C3CCCC3)O[C@@H]2C)N(Cc2ccco2)C1=O` gave hcDAF12 agonist -2.9, DAX1 inh-1 -0.6, ssDAF-12 act -1.9 and hgDAF12 agonist -1.4.

Screening data from PubChem BioAssay.
